The supplement of paper PMC6555819

Experiments:
Experiment in all cases: PBM binding z-score (relative to random genomic background probes); higher = stronger binding; sequences stand for … in GC…GCGATTGACAGCGTAGAATGAAGG
[1] = system: RARb homodimer (NR concentration 270 nM)
How it was run: (§1)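 The probes on custom Agilent 4×180K protein-binding microarrays were double-stranded, with 34-nt variable regions bearing direct-repeat seeds, single-nucleotide variants, half-site ablations and random human genomic background sequences. Incubation lasted 1 h with ligand-free nuclear receptor dimers in PBS pH 7.4, 2% milk, 0.02% Triton X-100, 1 mM DTT, 0.2 mg/mL BSA and 0.4 mg/ml salmon testes DNA. Antibodies against each partner (one per run) detected bound dimers, and fluorescence scans were regression-normalized. Binding z-scores take the random background probes as reference.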

[2] = system: RARg:RXRa (NR concentration 270 nM, RXRa partner concentration 90 nM)
How it was run: as §1

[3] = system: RARg homodimer (NR concentration 270 nM)
How it was run: as §1

[4] = system: RXRa DBDmut IVT, anti-RXR (DBD mutation: RXRa K156A/R161A, NR concentration 90 nM)
How it was run: as §1

[5] = system: RXRa homodimer (NR concentration 180 nM)
How it was run: as §1

[6] = system: THRa:RXRa (NR concentration 90 nM, RXRa partner concentration 90 nM)
How it was run: as §1

[7] = system: THRa homodimer (NR concentration 90 nM)
How it was run: as §1

[8] = system: VDR homodimer (NR concentration 270 nM)
How it was run: as §1

| Sequence | PBM binding z-score [1] | PBM binding z-score [2] | PBM binding z-score [3] | PBM binding z-score [4] | PBM binding z-score [5] | PBM binding z-score [6] | PBM binding z-score [7] | PBM binding z-score [8] |
| --- | --- | --- | --- | --- | --- | --- | --- | --- |
| CCTGACGGGTCACTCCAGGTTATAGCATCGGAGT | 2.89 | 3.82 | 3.7 | 1.04 | 3.59 | 5.04 | 0.311 | 1.27 |
| ATCGAAAGGTCGATGTGAGTATAGAGAAAGGGAA | 1.41 | 3.16 | 3.01 | 1.16 | 2.9 | 1.37 | -0.864 | 0.177 |
| CTACCCAGGTGAACAAGGTCGTTGATTACTATTC | 1.57 | 1.18 | 0.941 | 0.701 | 1.46 | 2.94 | 1.87 | 1.92 |
| CGTCCAAGGTCGGCAGGTCAGTGAAAGCGACGTG | 3.1 | 3.38 | 3.66 | 1.36 | 2.08 | 2.13 | 0.0758 | 0.171 |
| CATACTGGGCCAAAGGTCATTGATTCCAATGCTC | 4.79 | 5.89 | 5.04 | 1.73 | 6.78 | 3.47 | 1.03 | 2.42 |
| CATACAGGGTCAGCTAGGGCAGAGTAGGGACGGC | 3.44 | 4.4 | 4.87 | 1.33 | 4.24 | 3.69 | 0.984 | 2.1 |
| CCTAGAAGGCCAGGGTCACTCAAGCATTTCGCTT | 3.02 | 3.47 | 3.15 | 0.637 | 3.9 | 2.96 | 1.16 | 2.13 |
| GCTGCTAGGTCCGGTTGGTCAGCTAACGGGTACG | -0.107 | -0.731 | -0.757 | -0.46 | -0.726 | -0.903 | -0.944 | -0.324 |
| CGAACTAGGTCATAGACAGGACAGTGAATAGTAA | 2.43 | 4.2 | 4.11 | 1.6 | 3.32 | 2.62 | 0.586 | 0.676 |
| ACCTCTAGGTAACCAAGTTCAGTGAATGCCGAAC | 1.28 | 0.433 | 0.365 | 0.736 | 0.358 | 1.25 | 0.385 | 2.26 |
| CGTCCAAGTTCAATGCTAGGTCAGTGAAAGCATT | 3.86 | 5.74 | 4.36 | 4.53 | 2.5 | 3.53 | 1.21 | 4.43 |
| GCAGACAGGTGAAACGCAGGTAACTCAAGGTGGC | 0.0427 | 0.907 | 0.318 | -0.708 | 0.523 | 1.76 | -0.397 | -0.202 |
| CAAACTAGGACAAAGGTCAAAGTCGAGCCAACCA | 4.67 | 6.7 | 5.88 | 2.3 | 7.22 | 4.13 | 1.18 | 2.51 |
| CCTAATGGGCCACGAAAGGTCATTGATTCAGTGA | 4.85 | 4.78 | 4.65 | 1.17 | 4.84 | 3.95 | 0.853 | 2.52 |
| CCTAGTTTGTCAAGGTCACACACGCTATAGGTAC | 4.5 | 4.51 | 4.58 | 2.88 | 4.73 | 4.32 | 4.77 | 4.93 |
| CCTACTGGGCCAAAAAGGTCATTGCTGCCGATAA | 4.46 | 4.63 | 4.02 | 0.7 | 4.99 | 2.99 | 0.486 | 2.98 |
| AGAACGAGGGCACGATGAGTTGATAGCAGAGTAG | 1.22 | 2.18 | 2.42 | 1.77 | 1.57 | 2.03 | 0.236 | 1.66 |
| GCTTACGGGTCAAAGGTAATAGCATGAATAGAAT | 2.5 | 5.3 | 4.22 | 1.97 | 6.87 | 3.07 | -0.169 | 1.06 |
| TCTAGTTGGTCAAGGAGGTCACACACGACGGGTA | 4.26 | 4.38 | 4.29 | 0.835 | 4.27 | 3.57 | 2.15 | 2.71 |
| CCGACTGGTGCAGAAAGGTTACCATACCATCCGG | 1.73 | 1.16 | 0.812 | -0.6 | 1.61 | 0.935 | -0.35 | -0.229 |
| TCTATTAGTTGACGGGCAACCGACGAGTCCGTTT | -0.1 | 0.0549 | -0.0135 | 1.46 | 0.417 | -0.223 | -0.348 | 0.718 |
| TTACCAAGGGGAAAGGTCGTTGATGCACGCCTTG | 1.72 | 1.92 | 0.864 | 0.0883 | 2.86 | 1.4 | -0.14 | 1.52 |
| CCAGACAGGTGAGAAGGTCACTCAGCCTCGATTA | 4.12 | 4.65 | 3.85 | 0.8 | 3.76 | 2.46 | 0.916 | 1.36 |
| TCTCGGAGGACACGAAGCTCAGAGCTTTCCAGAG | 0.381 | 0.265 | 0.869 | 0.583 | -0.175 | 1.23 | 0.177 | -0.5 |
| TCGAGTAGGTGAGTCGGGGCATTCAGCCAACATA | 0.348 | -0.294 | -0.378 | 0.0607 | -0.201 | 0.829 | -0.305 | 0.0574 |
| CCTTACGGGTCACTGACAGGGTATAGCATTTGGA | 2.82 | 5.05 | 4.61 | 1.26 | 4.55 | 2.32 | -0.0972 | 0.873 |

| Sequence | PBM binding z-score [1] | PBM binding z-score [2] | PBM binding z-score [3] | PBM binding z-score [4] | PBM binding z-score [5] | PBM binding z-score [6] | PBM binding z-score [7] | PBM binding z-score [8] |
| --- | --- | --- | --- | --- | --- | --- | --- | --- |
| ATCTCTAGGTAACCAAGTTCAATGAATGCCGAAC | 1.68 | 0.955 | 1.08 | 1.64 | 0.925 | 1.89 | 0.952 | 3.84 |
| ATCGAAAGATCGTGAGGTGAGTATACAGAAAGGC | -0.106 | 0.546 | 0.519 | -0.575 | 0.649 | 1.73 | 0.91 | -0.449 |
| CAAACTAGGTCAAGGTCAAACTCGGTTTGTGCCA | 5.07 | 6.04 | 6.55 | 3.28 | 5.73 | 4.64 | 3.95 | 3.81 |
| GCAGACAGGTGAAACGCAGGTAACACAGGGTGGC | 0.0703 | 1.1 | 0.467 | -0.772 | 0.886 | 1.26 | -0.435 | -0.401 |
| TCAGCTAGGTCAACGATGGTCAGCTAATCTGCTA | 3.49 | 3.89 | 4.83 | 1.11 | 2.49 | 2.88 | 0.578 | -0.3 |
| AGAATGAGTTTATTAAGATCAGGGAATTGCGGTC | 0.079 | -0.0299 | 0.321 | 3.88 | 0.093 | 0.265 | 0.231 | 3.05 |
| ATCTCTAGGTAAAGAGAGTTCAGTGAATGCAAAT | 1.55 | 0.963 | 1.18 | 1.12 | 0.653 | 1.56 | -0.0506 | 3.67 |
| GCTACAGGGTCAGCTAGAGGCCAGAGTATGGAAA | 3.3 | 6.74 | 5.02 | 1.48 | 4.32 | 3.23 | 0.349 | 0.386 |
| CAGCCTAGGTCAGGGCCCGTATAGGAGGAACGTT | 2.26 | 2.9 | 3.84 | -0.894 | 1.46 | 1.73 | 0.213 | -0.478 |
| AGAACGAGGGCACGCTGAGTTGATAGCCGAGTAG | 1.22 | 1.94 | 2.15 | 1.99 | 1.39 | 1.89 | 0.0635 | 1.57 |
| AGAATGAGATTAAGATCAGGGAAACAGAATACAT | -0.523 | 0.0579 | 0.312 | -0.493 | -0.0987 | -0.0153 | -0.567 | -0.0769 |
| TTATCAAGGTGAAGGTCGTTGATCCCTCTGTAGA | 1.82 | 1.55 | 1.33 | 0.598 | 1.89 | 2.68 | 1.3 | 1.23 |
| ACAGACAGGTGATGAAGTTAACTCAGGCTATCAT | 0.22 | -0.00666 | 0.328 | -0.128 | 0.00488 | 1.38 | -0.0538 | 0.197 |
| AGCCAAAGTTCAGGACGAGGTAACGTAAAGCACG | 3.29 | 4.54 | 4.18 | 2.63 | 3.05 | 3.87 | 1.74 | 1.79 |
| AGAGCGAGGGCACGCTGAGTTGATAGCAGAGTAG | 1 | 1.76 | 1.96 | 1.28 | 1.06 | 1.51 | -0.183 | 1.48 |
| CCTATTAGTTGAGCATAAGGGCAACCGAAGCTCG | 1.42 | 0.728 | 0.652 | 0.381 | 0.162 | 1.58 | 0.923 | 0.43 |
| AGAATGAGGTTATTAAGATCAGGTAATTGCGGTC | 1.14 | 1.13 | 0.895 | 1.8 | 1.87 | 2.5 | 1.2 | 1.13 |
| CCAGACAGGTGAAAGGTAAGTCAGTCTGGTACGC | 0.843 | 1.2 | 0.478 | 0.066 | 1.68 | 0.828 | 0.0448 | 0.0335 |
| AATACAGGGTCATCGTATGCCAGAGTACGCACAG | 3.1 | 5.61 | 4.95 | 3.42 | 6.33 | 3.67 | 1.21 | 3.64 |
| TCAGACAGGTGAAGGTAACTCATGTACGCAGTCG | 0.741 | 0.76 | 0.656 | 1.32 | 1.02 | 0.677 | 0.193 | 0.0395 |
| AGAATGAGGTTACCAAAGCTCAGGGAAACGCTTG | 0.544 | 1.91 | 1.54 | 1.04 | 2.62 | 2.83 | 0.864 | -0.0119 |
| TTACCTAGGTGAAGGTCGTTGATCCCTCTGTAGA | 1.21 | 0.824 | 0.525 | -0.143 | 1.29 | 1.9 | 0.379 | 0.61 |
| CCCAGCAGGCCAGGGTCACTCAAGCATTTCGCTT | 2.82 | 3.02 | 2.79 | 0.022 | 3.26 | 2.81 | 1.3 | 1.55 |
| TTAGCAAGGTGAAAGGTCGTTGATGCACGCCTTG | 2.23 | 4.16 | 1.75 | 0.67 | 5.52 | 3.02 | 0.254 | 1.18 |
| GCTATTAGTTGAAAGGGGAACCGAATGATTCTCG | -0.167 | 0.105 | 0.00369 | 0.78 | 0.144 | 0.00231 | -0.215 | -0.125 |
| CCTCGGAGGACAGACGGTCAGAGCTGTCCGCTTT | 0.948 | 0.15 | 1.12 | -0.152 | -0.87 | -0.0863 | -0.156 | -0.276 |
